Measured values from PubChem BioAssay (Tox21).
Records with an inconclusive call do not appear. Calls of active or inactive are those of the source. Unless noted, the call rests on the fitted dose curve.

Experiments:
[1] = target: Thyrotropin receptor (Homo sapiens) (UniProt P16473); assay: qHTS assay to identify small molecule agonists of the thyroid stimulating hormone receptor (TSHR) signaling pathway (AID 1224843); further: nearly all actives have a fitted effect of over 45% in size
In short: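 HEK293/TSHR, 800 cells/well; cpd 30 min RT; add cAMP-d2 + anti-cAMP-cryptate, 1 h RT; fluorescence read on plate reader. 15-pt titration, n=3.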

[2] = qHTS assay to identify small molecule agonists of the hypoxia (HIF-1) signaling pathway - cell viability counter screen (AID 1224844); further: nearly all actives have a fitted effect of over 50% in size
In short: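 CellTiter-Glo luminescence read-out, 30 min RT, taken in the same wells as the beta-lactamase HRE reporter assay; HRE-bla ME-180 cells, 0.5% dialyzed FBS, 17 hr compound treatment at 37C, 5% CO2.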

[3] = qHTS assay to identify small molecule agonists of H2AX (AID 1224845; active means well fitted activation curve with a large enough effect in the signal ratio in the repeat runs, not every such curve was filed as active; the % refers to the signal ratio)
In short: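 Wild-type CHO-K1 cells, plated overnight, exposed 3hr at 37C to 15 concentrations (0.76% DMSO final). Lysed, then HTRF anti-pH2AX (S139) cryptate and anti-H2AX-d2 antibodies, 24 hr room temperature; 665/620 nm emission read.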

[4] = qHTS assay to identify small molecule agonists of the hypoxia (HIF-1) signaling pathway (AID 1224846; active means well fitted activation curve with a large enough effect in the signal ratio in the repeat runs, not every such curve was filed as active; the % refers to the signal ratio)
In short: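 Beta-lactamase FRET read-out (CCF4-AM substrate) from ME-180 cells carrying an HRE-driven bla reporter, after 17 hrs compound exposure at 37C/5% CO2. Cells were seeded at 2,000 per well in 0.5% dialyzed FBS medium and preincubated 5 hrs.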

[5] = qHTS assay to identify small molecule agonists of H2AX - cell viability counter screen (AID 1224847); further: top concentration of the series differs between compounds; nearly all actives have a fitted effect of over 30% in size
In short: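 Cytotoxicity counter screen in wild-type CHO-K1 cells: a 3 hr compound treatment at 37C across 15 concentrations, followed by CellTiter-Glo luminescence to gauge viable cells.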

[6] = qHTS assay to identify small molecule antagonists of the estrogen related receptor (ERR) signaling pathway from Tox21 library (AID 1224848; active means well fitted curve in the direction sought with a large enough effect in the repeat runs; an effect the other way counts as inactive or inconclusive; further: nearly all actives have a fitted effect of over 50% in size)
In short: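 Compounds dissolved in DMSO are pin-transferred onto ERR reporter cells (2,000 per well) that have settled for 6 h at 37 C. Plates then incubate 18 h at 37 C before ONE-Glo luciferase reagent and a luminescence read 30 min later.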

[7] = qHTS assay to identify small molecule agonists of the estrogen related receptor (ERR) signaling pathway from Tox21 library (AID 1224849); settings: ERR reporter cell line, ONE-Glo luciferase, 18 h; at 92.4 µM (top of the series) unless noted; further: nearly all actives have a fitted effect of over 15% in size
In short: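 Luminescence readout (ONE-Glo, 30 min RT) after 18 h compound exposure at 37 C of NTP-supplied ERR reporter cells; cells were plated 6 h before compound addition by pin tool.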

[8] = qHTS RealTime-Glo MT Cell Viability Assay in HepG2 cells - 24 hour (AID 1224867; active means well fitted curve in the direction sought with a large enough effect in the repeat runs; an effect the other way counts as inactive or inconclusive; further: nearly all actives have a fitted effect of over 50% in size)
In short: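 Viability was tracked continuously by NanoLuc luminescence from prosubstrate reduced by living HepG2 cells, at successive time points over 40 h of compound exposure. Cells with reagent were preincubated 5 h at 37 °C before compound addition.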

[9] = A CellTox Green Cytotoxicity Assay to monitor cytotoxicity in HEK293 cells - 0 hour (AID 1224869; active means well fitted curve in the direction sought with a large enough effect in the repeat runs; an effect the other way counts as inactive or inconclusive; further: nearly all actives have a fitted effect of over 50% in size; further: potency means the concentration at half of the fitted maximal effect)
In short: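 Read-out: fluorescence of a cell-impermeant cyanine dye staining DNA of dead cells, proportional to cytotoxicity. HEK293, 600 cells/well with reagent, compound (23 nL DMSO) added after 5 h; reads at 0, 8, 16, 24, 32, 40 h.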

[10] = qHTS RealTime-Glo MT Cell Viability Assay in HEK293 cells - 32 hour (AID 1224868; active means well fitted curve in the direction sought with a large enough effect in the repeat runs; an effect the other way counts as inactive or inconclusive)
In short: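 Viability tracked continuously by luminescence as live cells reduce a prosubstrate for NanoLuc; HEK293 cells preincubated 5 h, compound-treated at 37 C, and read at 0, 8, 16, 24, 32 and 40 h.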
On the % scale 0 is the no-effect control and ±100 the full control effect.

Thyrotropin receptor (Homo sapiens), sequence (P16473 whole entry, looked up): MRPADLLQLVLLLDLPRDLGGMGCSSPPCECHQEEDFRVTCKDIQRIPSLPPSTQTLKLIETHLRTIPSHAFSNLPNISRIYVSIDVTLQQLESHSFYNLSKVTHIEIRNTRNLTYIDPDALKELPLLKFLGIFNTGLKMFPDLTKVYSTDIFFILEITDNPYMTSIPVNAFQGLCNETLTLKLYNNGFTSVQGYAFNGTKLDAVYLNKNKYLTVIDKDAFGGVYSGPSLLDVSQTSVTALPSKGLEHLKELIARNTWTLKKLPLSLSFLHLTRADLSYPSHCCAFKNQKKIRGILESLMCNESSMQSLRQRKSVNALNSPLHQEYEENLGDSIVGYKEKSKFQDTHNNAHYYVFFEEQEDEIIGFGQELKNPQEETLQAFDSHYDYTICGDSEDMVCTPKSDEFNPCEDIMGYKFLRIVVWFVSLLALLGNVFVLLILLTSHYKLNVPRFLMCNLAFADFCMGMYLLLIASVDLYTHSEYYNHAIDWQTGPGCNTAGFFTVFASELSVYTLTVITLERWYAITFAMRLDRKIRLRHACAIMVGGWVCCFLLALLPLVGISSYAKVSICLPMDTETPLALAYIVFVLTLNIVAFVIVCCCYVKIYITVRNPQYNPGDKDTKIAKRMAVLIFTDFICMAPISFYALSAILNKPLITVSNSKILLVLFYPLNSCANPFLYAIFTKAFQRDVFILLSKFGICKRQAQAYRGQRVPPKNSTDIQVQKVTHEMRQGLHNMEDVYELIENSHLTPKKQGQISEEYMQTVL

CCC(=O)Nc1cccc(N)c1
inactive: outcome [1] | Potency [2] | outcome [3] | outcome [4] | Potency [5] | Potency [6] | activity change, positive = activation [7] -10.7% | outcome [8] | Potency [9]

CC1CCN(CCCC(=O)c2ccc(F)cc2)CC1
inactive: outcome [1] | Potency [2] | outcome [3] | outcome [4] | Potency [5] | Potency [6] | activity change, positive = activation [7] 6.1% [at 42.5 µM] | outcome [8] | Potency [10] | Potency [9]

CNc1ncnc2nc[nH]c12
inactive: outcome [1] | Potency [2] | outcome [3] | outcome [4] | Potency [5] | Potency [6] | activity change, positive = activation [7] 1.91% | outcome [8] | Potency [10] | Potency [9]

CC(C)COC(=O)C(C)C
inactive: outcome [1] | Potency [2] | outcome [3] | outcome [4] | Potency [5] | Potency [6] | activity change, positive = activation [7] 8.11% | outcome [8] | Potency [10] | Potency [9]

C=CC(=O)N1CCOCC1
inactive: outcome [1] | Potency [2] | outcome [3] | outcome [4] | Potency [5] | Potency [6] | activity change, positive = activation [7] 4.07% | outcome [8] | Potency [10] | Potency [9]

CCCCCCC(=O)OCC
inactive: outcome [1] | Potency [2] | outcome [3] | outcome [4] | Potency [5] | Potency [6] | activity change, positive = activation [7] 6.4% | outcome [8] | Potency [10] | Potency [9]

CC(C)CCCC(C)NCCC(C)C (stereo not drawn)
inactive: outcome [1] | Potency [2] | outcome [3] | outcome [4] | Potency [5] | Potency [6] | activity change, positive = activation [7] 1.21% [at 42.5 µM] | outcome [8] | Potency [9]

Nc1ccn(C2CO[C@H](CO)O2)c(=O)n1 (stereo partly drawn)
active: Potency [9] 16.9 µM
inactive: outcome [1] | Potency [2] | outcome [3] | outcome [4] | Potency [5] | Potency [6] | activity change, positive = activation [7] 0.852% [at 42.5 µM] | outcome [8] | Potency [10]

CC(C)(O)Cc1ccccc1
inactive: outcome [1] | Potency [2] | outcome [3] | outcome [4] | Potency [5] | Potency [6] | activity change, positive = activation [7] -2.35% | outcome [8] | Potency [9]

CCCCCCOC(=O)CC(CC(=O)OCCCCCC)(OC(=O)CCC)C(=O)OCCCCCC
inactive: outcome [1] | Potency [2] | outcome [3] | outcome [4] | Potency [5] | Potency [6] | activity change, positive = activation [7] -12.6% | outcome [8] | Potency [10] | Potency [9]

CN(C)N=Nc1ccccc1
inactive: outcome [1] | Potency [2] | outcome [3] | outcome [4] | Potency [5] | Potency [6] | activity change, positive = activation [7] 9.49% | outcome [8] | Potency [10] | Potency [9]

COc1ccc(COC=O)cc1
inactive: outcome [1] | Potency [2] | outcome [3] | outcome [4] | Potency [5] | Potency [6] | activity change, positive = activation [7] -0.945% | outcome [8] | Potency [10] | Potency [9]

C=C(C)C(=O)OCCCCCCCCCCCCCCCCCC
inactive: activation [1] -1.44% [at 19 µM] | activity change, negative = cytotoxicity [2] 5.2% [at 15.8 µM] | activation (H2AX phosphorylation) [3] 0.951% [at 31.6 µM] | activation [4] -0.144% [at 15.8 µM] | activity change, negative = cytotoxicity [5] 1.51% [at 31.6 µM] | activity change, negative = cytotoxicity [8] 4.54% [at 15.8 µM] | activity change, negative = cytotoxic [10] 4.26% [at 15.8 µM] | cytotoxicity [9] 2.77% [at 15.8 µM]

NC(=O)c1c(Cl)cccc1Cl
inactive: outcome [1] | Potency [2] | outcome [3] | outcome [4] | Potency [5] | Potency [6] | activity change, positive = activation [7] -1.3% | outcome [8] | Potency [10] | Potency [9]

C#CC(C)(O)CC(C)C (stereo not drawn)
inactive: outcome [1] | Potency [2] | outcome [3] | outcome [4] | Potency [5] | Potency [6] | activity change, positive = activation [7] 13.6% | outcome [8] | Potency [9]

COC[C@H](c1ccc(C(F)(F)F)cc1)N1CCN(C2(C)CCN(C(=O)c3c(C)ncnc3C)CC2)C[C@H]1C
inactive: outcome [1] | Potency [2] | outcome [3] | outcome [4] | Potency [5] | Potency [6] | activity change, positive = activation [7] -5.81% [at 42.5 µM] | outcome [8] | Potency [10] | Potency [9]

CCCC=O
inactive: outcome [1] | Potency [2] | outcome [3] | outcome [4] | Potency [5] | Potency [6] | activity change, positive = activation [7] 0.262% | outcome [8] | Potency [10] | Potency [9]

COc1ccc2cc(C=O)ccc2c1
inactive: outcome [1] | Potency [2] | outcome [3] | outcome [4] | Potency [5] | Potency [6] | activity change, positive = activation [7] 3.74% [at 42.5 µM] | outcome [8] | Potency [10] | Potency [9]

CN(C)C(=O)Nc1ccccc1
inactive: outcome [1] | Potency [2] | outcome [3] | outcome [4] | Potency [5] | Potency [6] | activity change, positive = activation [7] 3.55% | outcome [8] | Potency [10] | Potency [9]

CC(C)[C@H](N)C(=O)OCCOCn1cnc2c(=O)[nH]c(N)nc21
inactive: outcome [1] | Potency [2] | outcome [3] | outcome [4] | Potency [5] | outcome [8] | Potency [10] | Potency [9]

Nc1ncnc2c1ncn2Cc1c(F)cccc1Cl
inactive: outcome [1] | Potency [2] | outcome [3] | outcome [4] | Potency [5] | Potency [6] | activity change, positive = activation [7] 0.331% [at 42.5 µM] | outcome [8] | Potency [9]

CC1(C)SC(C)(C)SC(C)(C)S1
inactive: outcome [1] | Potency [2] | outcome [3] | outcome [4] | Potency [5] | Potency [6] | activity change, positive = activation [7] -8.06% | outcome [8] | Potency [9]

O=C(O)C(O)[C@H](O)[C@@H](O)[C@H](O)[C@H](O)CO (stereo partly drawn)
inactive: outcome [1] | Potency [2] | outcome [3] | outcome [4] | Potency [5] | activity change, positive = activation [7] -30.1% | outcome [8] | Potency [9]
